proKLK7 act = activates the human kallikrein-7 zymogen; P49862; purified proKLK7, EDANS-DABCYL substrate fluorescence; 100% is mature enzyme control, 0% vehicle; activation, % at 7 µM; hit rate 0.9% among 370,000; AID 652039;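 active means activation above the mean of all tested compounds plus 3 SD, computed per campaign excluding outliers beyond control limits, cut at about 13% in these data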
Target sequence (P49862 whole entry, looked up): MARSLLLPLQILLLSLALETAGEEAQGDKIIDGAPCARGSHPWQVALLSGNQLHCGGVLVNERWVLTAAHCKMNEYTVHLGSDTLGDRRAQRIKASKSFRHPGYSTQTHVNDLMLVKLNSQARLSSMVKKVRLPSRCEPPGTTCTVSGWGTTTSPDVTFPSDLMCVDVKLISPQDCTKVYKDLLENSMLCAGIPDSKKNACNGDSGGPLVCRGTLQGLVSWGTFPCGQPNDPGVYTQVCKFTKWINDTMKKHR
FAS TE block = blocks the thioesterase domain of human fatty acid synthase; hit rate 0.67% among 360,000; inhibition, % at 15 µM; AID 602261; P49327; recombinant FAS-TE, OMFH fluorogenic substrate, fluorescence endpoint;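 active means compounds whose normalised, plate-corrected inhibition of enzyme fluorescence in the single-dose primary screen is 50% or more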;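 further: 0% = DMSO with enzyme and 100% = substrate without enzyme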
FXN GAA850 act = increases GAA850 frataxin promoter reporter activity. HEK293 lucGAA850 FXN promoter luciferase reporter, 24 h; percent of 10 µM SAHA response. activation, % at 6 µM. hit rate 0.56% among 360,000. AID 540364;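 active means activation above the average of all compounds screened plus 3 SD, cutoff fixed separately per campaign, cut at about 7.5% in these data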;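 further: 0% = DMSO wells and 100% = 10 µM SAHA wells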
SMARCA2 activ = increases SMARCA2 function in MMTV reporter cells; hit rate 1% among 370,000; MG213 cells, MMTV-luciferase reporter, dexamethasone, overnight; activation, % at 9.1 µM; AID 652017; in the data active means activation above about 7.8%;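 further: 0% = vehicle wells and 100% = reference activator wells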
SMARCA2 conf = confirmation of SMARCA2 (BRM) function activators. shares compounds with SMARCA2 activ. hit rate 30% among 3,500. MG213 cells, MMTV-luciferase with dexamethasone, luminescence, overnight; MG213 cells expressing E1A, Rb sequestered; DMSO wells 0%, reference activator 100%. AID 652260. activation, % at 9.1 µM;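 active means activation above its plate's cutoff, the mean activation of tested wells plus 3 SD, cut at about 7.9% in these data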
GAL4-VP16 Luc = activates GAL4-VP16 luciferase, flagging SMARCA2 activator hits; shares compounds with SMARCA2 activ; HEK293 GAL4-VP16 pG5luc reporter, luciferase luminescence; scaled: DMSO wells 0%, SAHA wells 100%; activation, % at 9.1 µM; hit rate 41% among 3,500; AID 686939;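 active means activation above the solvent-only control well mean plus 3 SD, averaged across control plates, cut at about 5.2% in these data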
The depositor's hits bear a star. This is a sample that favours compounds with a hit; in the whole collection about 2.9% have one here.

O=C(Oc1ccccc1C(=O)N1CCOCC1)c1ccccc1 was read as proKLK7 act 0, FAS TE block -5, FXN GAA850 act 1, SMARCA2 activ 8.0*, SMARCA2 conf 0 and GAL4-VP16 Luc 0.
Screening Cc1ccc2c(Cl)cc(Cl)c(OCC(=O)OCC(=O)Nc3ccc(C#N)cc3)c2n1 returned proKLK7 act -1, FAS TE block -4, FXN GAA850 act 2 and SMARCA2 activ -1.
For CN(C)CCNc1cccc2sc3ccc(O)cc3c(=O)c12 the results were proKLK7 act -1, FAS TE block 1, SMARCA2 activ 16*, SMARCA2 conf 31* and GAL4-VP16 Luc 8.4*.
Screening O=C(Cn1ncc(Cl)c(Cl)c1=O)NCC1CCCCC1 returned proKLK7 act 0, FAS TE block 14, FXN GAA850 act -3, SMARCA2 activ 13*, SMARCA2 conf -15 and GAL4-VP16 Luc 2.
Screening O=C1NC2(CCCC2)C(=O)N1Cc1cc(=O)n2ccsc2n1 returned proKLK7 act 0 and SMARCA2 activ -1.
For Cc1sc2ncnc(N/N=C/c3ccc(O)cc3)c2c1C the results were proKLK7 act -1, FAS TE block -1, FXN GAA850 act 0 and SMARCA2 activ -2.
For Nc1ccc2c(c1)C(=O)N(c1cccc3ccccc13)C2=O the results were proKLK7 act -5, FAS TE block 2, FXN GAA850 act 1 and SMARCA2 activ -1.
For Cc1ccc(S(=O)(=O)Nc2ccncc2)c(C)c1N(C)S(=O)(=O)c1ccc(F)cc1 the results were proKLK7 act 0, FAS TE block -21, FXN GAA850 act 0 and SMARCA2 activ -2.
CCOC(=O)C(=O)NC(C)CCc1ccccc1 (centres undefined) was read as proKLK7 act 0, FAS TE block -8, FXN GAA850 act 1 and SMARCA2 activ -3.
For COc1ccc(N(CC(=O)Nc2cc(C)ccc2OC)S(=O)(=O)c2c(C)noc2C)cc1 the results were proKLK7 act -1, FAS TE block 26, FXN GAA850 act -2 and SMARCA2 activ 0.
Screening COc1cc(/C=C/c2nc3ccccc3s2)cc(OC)c1O returned proKLK7 act -5, FAS TE block -3, FXN GAA850 act 2, SMARCA2 activ 11*, SMARCA2 conf 3 and GAL4-VP16 Luc 2.
For COc1ccc(-c2cc(=O)c3ccccc3s2)cc1 the results were proKLK7 act -1, FAS TE block 10, FXN GAA850 act 5, SMARCA2 activ 8.8*, SMARCA2 conf 4 and GAL4-VP16 Luc 9.7*.
`COc1ccc(C2C(C#N)=C(N)N(c3cccnc3)C3=C2C(=O)CC(C)(C)C3)cc1OC` (centres undefined) gave proKLK7 act 0, FAS TE block -7, FXN GAA850 act -2, SMARCA2 activ 9.2*, SMARCA2 conf 1 and GAL4-VP16 Luc 2.
`C[C@H]1CN([C@@H](C)CO)C(=O)CCCn2cc(nn2)CO[C@@H]1CN(C)C(=O)c1ccc(N2CCN(C)CC2)cc1` gave proKLK7 act 0, FAS TE block -16, SMARCA2 activ 8.2*, SMARCA2 conf -1 and GAL4-VP16 Luc -1.
O=C1Nc2ccccc2/C1=N\N=C\c1ccc(O)c(O)c1 was read as proKLK7 act 0, FAS TE block -4, FXN GAA850 act 2, SMARCA2 activ 9.5*, SMARCA2 conf 2 and GAL4-VP16 Luc 6.4*.
For CN1CC=C2C(C#N)=C(N)C(C#N)(C#N)[C@H](c3ccoc3)[C@H]2C1 the results were FAS TE block -56 and FXN GAA850 act -2.
Cc1ccc(-c2nc(N/N=C/c3ccccc3[N+](=O)[O-])c3ccccc3n2)cc1 was read as proKLK7 act 0, FAS TE block 6, FXN GAA850 act 3, SMARCA2 activ 8.2*, SMARCA2 conf 2 and GAL4-VP16 Luc 8.2*.
Cc1cnc(NC(=O)CCNC(=O)c2ccc([N+](=O)[O-])cc2)s1 was read as proKLK7 act 0, FAS TE block 19, FXN GAA850 act -1 and SMARCA2 activ -2.
Screening O=C(/C=C/c1ccc2c(c1)OCO2)Nc1cccnc1 returned proKLK7 act 4, FAS TE block -3, FXN GAA850 act 7, SMARCA2 activ 13*, SMARCA2 conf 5 and GAL4-VP16 Luc 5.6*.
Cc1cc(C)cc(NC(=O)CN2C(=O)C3CC=CCC3C2=O)c1 (centres undefined) was read as proKLK7 act 0, FAS TE block -7, FXN GAA850 act 2 and SMARCA2 activ -3.
`COC1C(CO)OC(n2c3c(Cl)cccc3c3c4c(c5c6cccc(Cl)c6[nH]c5c32)C(=O)NC4=O)C(O)C1O` (centres undefined) gave proKLK7 act 2, FAS TE block -14, FXN GAA850 act -8, SMARCA2 activ 10*, SMARCA2 conf 23* and GAL4-VP16 Luc 0.
`CCCc1nc2oc3c(NCCN(C)C)ncnc3c2c2c1CCCC2` gave proKLK7 act 0, FAS TE block -4, FXN GAA850 act 5 and SMARCA2 activ 2.
For O=C(Cn1nc(-c2ccco2)ccc1=O)Nc1cc(Cl)ccc1Cl the results were proKLK7 act 6, FAS TE block 29, FXN GAA850 act 1 and SMARCA2 activ 1.
Screening c1ccc(CCCCc2ccncc2)cc1 returned proKLK7 act 0, FAS TE block -4, FXN GAA850 act 0 and SMARCA2 activ -1.
For COc1ccc(NC(=O)COc2nsnc2N2CCOCC2)c(OC)c1 the results were proKLK7 act 0, FAS TE block 0, FXN GAA850 act 1 and SMARCA2 activ 0.
Screening CCN(CC)c1ccc(C=N/C(C#N)=C(\N)C#N)cc1 returned proKLK7 act 0, FAS TE block -2, FXN GAA850 act 7, SMARCA2 activ 8.8*, SMARCA2 conf 3 and GAL4-VP16 Luc 7.5*.
Cc1cc(NC(=O)Cc2cccs2)no1 was read as proKLK7 act 0, FAS TE block -3, FXN GAA850 act 4 and SMARCA2 activ -3.
Screening CCOC(=O)c1ccc(N2Cc3ccccc3C2=N)cc1 returned proKLK7 act 1, FAS TE block -8, FXN GAA850 act 1, SMARCA2 activ 12*, SMARCA2 conf 11* and GAL4-VP16 Luc 3.
Screening Cc1cc(O)ccc1Nc1cc(-c2cccc(N(C)C)c2)ncn1 returned proKLK7 act -1, FAS TE block -2, FXN GAA850 act 4, SMARCA2 activ 11*, SMARCA2 conf 11* and GAL4-VP16 Luc 11*.
For O=C(CCN1C(=O)C2C3CCC(C3)C2C1=O)Nc1ccc(Br)cc1 (centres undefined) the results were proKLK7 act 0, FAS TE block -9, FXN GAA850 act -2 and SMARCA2 activ -2.
Screening O=C(CCOc1ccccc1F)N1CCN(c2ccccc2O)CC1 returned proKLK7 act 0, FAS TE block 0, FXN GAA850 act 7, SMARCA2 activ 10*, SMARCA2 conf 5 and GAL4-VP16 Luc 9.1*.
